# Inconclusive results are not listed. A number with no mark means an inactive call. Calls of active or inactive are those of the source. The call rests on the fitted dose curve; in most records, active means well fitted inhibition curve with a large enough effect; inconclusive means small, poorly fitted or top-dose-only effect; inactive means flat fitted curve, though single readings scatter.
# Assay: P-glycoprotein substrates identified in KB-8-5-11 adenocarcinoma cell line, qHTS therapeutic library screen (AID 1346987); further: nearly all actives have a fitted effect of over 65% in size
# Settings: KB-8-5-11 (P-gp overexpressing) viability, CellTiter-Glo, 72 h; series mostly up to 44.5 µM; activity change, negative = cytotoxicity: at the top concentration
# Summary of the method: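 Compounds are pinned in dose-response onto KB-8-5-11 cells (500 cells/well, colchicine-free medium) and left 72 h at 37 degree C. CellTiter-Glo luminescence then yields AC50 values.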
# On the % scale 0 is the no-effect control and ±100 the full control effect.
SMILES,outcome,"activity change, negative = cytotoxicity"
O=C(O)c1cc(-c2c(-c3ccccc3)nn3ccccc23)n[nH]c1=O,inactive,
CC(C)C[C@H](CC(=O)NO)C(=O)N[C@H](C(=O)N[C@@H](C)C(=O)NCCN)C(C)(C)C,,2.84% [at 9.29 µM]
C=C1C(=O)OC2C1C(O)CC1(C)C(O)CCC(C=O)C21 (stereo not given),,5.1%
C=C[C@H]1C(O[C@@H]2O[C@H](CO)[C@@H](O)[C@H](O)[C@H]2O)OC=C2C(=O)N3CCc4c([nH]c5ccccc45)C3CC21 (stereo not given in full),,3.04% [at 17.3 µM]
COC(=O)CC(O)CC(O)/C=C/c1c(C)ccc2c1C(O)CC(C)C2 (stereo not given),,1.44%
CCC(O)(C(=O)OCc1ccccc1NC(=O)CCC(=O)O)C(C)O (stereo not given),,2.95%
O=C1NC(Cc2c[nH]c3ccccc23)C(=O)NC1Cc1cnc[nH]1 (stereo not given),inactive,
COc1cc(C(=O)O)ccc1OC1OC(CO)C(O)C(O)C1O (stereo not given),,0.772%
CN[C@H](CC(C)C)C(=O)N[C@H]1C(=O)N[C@@H](CC(N)=O)C(=O)N[C@H]2C(=O)N[C@H]3C(=O)N[C@H](C(=O)N[C@H](C(=O)O)c4cc(O)cc(O)c4-c4cc3ccc4O)[C@H](O[C@H]3C[C@](C)(N)[C@@H](O)[C@H](C)O3)c3ccc(c(Cl)c3)Oc3cc2cc(c3O[C@@H]2O[C@H](CO)[C@@H](O)[C@H](O)[C@H]2O[C@H]2C[C@](C)(NCc3ccc(-c4ccc(Cl)cc4)cc3)[C@@H](O)[C@H](C)O2)Oc2ccc(cc2Cl)[C@H]1O,inactive [at 17.3 µM],
OC[C@H]1O[C@@H](OC[C@H]2O[C@@H](OC/C=C/c3ccccc3)[C@H](O)[C@@H](O)[C@@H]2O)[C@@H](O)[C@@H]1O,inactive [at 17.3 µM],
